Reference: PubChem BioAssay AID624172 (National Center for Advancing Translational Sciences (NCATS), 2012)
Screen size: about 380,000 compounds; about 25 (0.007%) were called active. Calls come from the whole dose curve; as a rule, active = well fitted activation curve with a large enough effect; inconclusive = small, poorly fitted or top-dose-only effect; inactive = no such curve, though single readings can be large or run the other way. Not all results are given here.

Target: Glucagon-like peptide 1 receptor (Homo sapiens) (UniProt P43220)
Experiment: qHTS of GLP-1 Receptor Agonists; note: % of control where 0% means no effect
Details: HEK293 GLP-1R CRE-luciferase, luminescence, 4-6 h, cells express a hypersensitive GLP-1R form; series mostly up to 45.6 µM; activation: at the top concentration
Description: The overall goal of this project was to develop a novel assay for discovering small molecule ligands for class B1 G protein-coupled receptors (GPCRs). Very few agonists (or inverse agonists) with generally weak activity for this entire group of physiologically important receptors are known to date. To establish proof-of-principle that this critical bottleneck can be overcome with a suitable screening approach, our studies focused on the class B1 receptor for glucagon-like peptide-1 (GLP-1R), a potential therapeutic target for diabetes and neurodegenerative disease.
The assay was developed in a "mix and measure" format using a cell-based functional readout. Toward this goal, stably transfected HEK293 cell clones were established that co-express (i) a cAMP-responsive luciferase reporter gene, and (ii) GLP-1Rs that upon ligand interaction either stimulate (agonists) or inhibit (inverse agonists) luciferase activity. In different cell lines to be used for screening, expressed GLP-1Rs are specifically optimized for high sensitivity detection of either weak agonists (hypersensitive receptor) or inverse agonists (constitutively active receptor mutant). In addition, control cell lines were developed that express either the cAMP-responsive reporter gene without recombinant GLP-1Rs (enabling initial exclusion of GLP-1R independent effects of candidate probes), or the reporter gene together with wild type GLP-1Rs (for confirmation of probe activity at this receptor), or the reporter gene in combination with the constitutively active orphan receptor GPR119 (enabling initial exclusion of GLP-1R independent inhibitory effects of candidate inverse agonists).
To that end, this assay was optimized for 1536-well format and screened against the MLSMR.
NIH Molecular Libraries Probe Production Network [MLPCN]
NIH Chemical Genomics Center [NCGC]
PI Name: Martin Beinborn, Tufts Medical Center
In a white solid 1536-well plate, 6 uL of cells are dispensed in DMEM without phenol red, 10% Nu serum, and 1% pen-strep medium. The plates are then incubated for 12 hours at 37 deg C at 5% CO2 before 23 nL of compounds are added. After a 4-6 hr incubation at37 deg C and 5% CO2, 3 uL of detection reagent are added and after a 12 min incubation at RT, a luminescent read is obtained on the ViewLux.

Chain of Glucagon-like peptide 1 receptor (Homo sapiens) (P43220 whole entry, looked up): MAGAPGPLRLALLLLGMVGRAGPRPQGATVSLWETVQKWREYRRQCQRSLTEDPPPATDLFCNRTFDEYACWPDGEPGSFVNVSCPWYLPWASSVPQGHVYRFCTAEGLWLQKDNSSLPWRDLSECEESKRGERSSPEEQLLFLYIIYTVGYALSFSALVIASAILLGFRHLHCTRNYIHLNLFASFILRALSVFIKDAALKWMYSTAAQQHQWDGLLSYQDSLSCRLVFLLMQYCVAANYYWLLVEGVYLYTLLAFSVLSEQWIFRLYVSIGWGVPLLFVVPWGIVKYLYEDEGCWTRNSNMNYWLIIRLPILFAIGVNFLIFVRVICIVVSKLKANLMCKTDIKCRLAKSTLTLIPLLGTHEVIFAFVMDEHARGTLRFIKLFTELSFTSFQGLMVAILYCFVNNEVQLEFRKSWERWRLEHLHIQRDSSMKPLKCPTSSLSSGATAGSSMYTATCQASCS

activation, inactive:
COC(=O)[C@@H]1CC2=CC(=O)CC[C@]2(C)[C@@]23O[C@@H]2C[C@@]2(C)[C@@H](CC[C@@]24CCC(=O)O4)[C@H]13 6.89%
OCC(CO)NC1C[C@](O)(CO)[C@@H](O)[C@H](O)[C@H]1O (stereo partly specified) -3.76%
Cc1ccccc1NC(=O)Cn1c(=O)n(Cc2ccco2)c(=O)c2ccc(C(=O)NC3CCCC3)cc21 2%
CC(=O)O[C@]1(C(C)=O)CC[C@@H]2[C@@H]3C=C(C)C4=CC(=O)CC[C@@]4(C)[C@H]3CC[C@]21C -3.27% [at 19.8 µM]
C[C@]12CC[C@@H]3c4ccc(O)cc4C[C@@H](CCCCCCCCCS(=O)CCCC(F)(F)C(F)(F)F)C3[C@@H]1CC[C@@H]2O (stereo partly specified) 14.3%
Cc1nn(-c2ccc(F)cc2)c(-n2cccc2)c1C(=O)N1CCN(c2ccccc2)CC1 4.43%
O=C(CCCCn1c(=O)c2ccccc2n(CC(=O)Nc2cccc(C(F)(F)F)c2)c1=O)NCc1ccc2c(c1)OCO2 1.22%
COc1cccc(NC(=O)CSc2cc(=O)n(C)c3ccc(Cl)cc23)c1 5.73%
CCc1ccccc1NS(=O)(=O)c1ccc2nc(-c3ccccc3)[nH]c2c1 -6.53%
Cc1ccc(C)c(N2CCN(C(=O)CCc3c(C)nc4c(c3C)c(=O)n(C)c(=O)n4C)CC2)c1 -1.73%
O=C(Nc1cccc(C(F)(F)F)c1)c1cc(Br)cc(Br)c1O -2.09%
CCOC(=O)c1ccc(N2C(=O)c3n[nH]c(C)c3C2c2ccc(O)c(OC)c2)cc1 (stereo unspecified) 9.13%
CCc1ccc(NC(=O)CN2CCSc3ccc(S(=O)(=O)N4CCCC4)cc32)cc1 7.06%
C=C1C(=CC=C2CCC[C@]3(C)[C@@H]([C@H](C)C=C[C@H](C)C(C)C)CC[C@@H]23)C[C@@H](O)C[C@@H]1O -4.1%
CCOc1ccc(NC(=O)Cn2cc(C(=O)c3ccc(C)cc3)c(=O)c3cc4c(cc32)OCCO4)cc1 0.588%
CCOC(=O)c1oc2ccc(S(=O)(=O)n3nc(-c4ccccc4OC)cc3N)cc2c1C 0.713%
COc1ccc(S(=O)(=O)n2nc(C)c(S(=O)(=O)N3CCCCCC3)c2C)cc1 -1.8%
CCN(C(=O)c1sc2cc(OC)ccc2c1Cl)c1ccccc1 8.92%
CN(C)c1ccc(NC(=O)CSc2nc(-c3ccco3)cc(C(F)(F)F)n2)cc1 0.431%
CCCCC(=O)OCC(=O)[C@H]1[C@H](C)C[C@@H]2[C@@H]3C[C@@H](F)C4=CC(=O)C=C[C@]4(C)[C@@]3(F)[C@@H](O)C[C@@]21C -0.472%
COc1ccc(NC(=O)Cn2c(=O)cc(C)c3c(C)nn(-c4cccc(Cl)c4C)c32)cc1OC 0.446%
CCCCCCCCCc1ccc(OCCOCCOCCOCCOCCOCCOCCOCCOCCO)cc1 5.73%
COc1cc(CNCCSc2nnnn2C)ccc1OCc1c(F)cccc1Cl 2.51%
Cc1cccc(N2CCN(C(=O)c3cc4c(=O)oc5ccccc5c4s3)CC2C)c1 (stereo unspecified) -0.212%
CC(C)(O/N=C(\C(=O)N[C@@H]1C(=O)N2C(C(=O)[O-])=C(C[n+]3ccccc3)CS[C@@H]12)c1csc(N)n1)C(=O)O -3.84% [at 19.8 µM]
COc1ccccc1NC(=O)C1=C(C)Nc2ncnn2C1c1sccc1C (stereo unspecified) 9.66%
CCC(CCC(C)C1CCC2C3CC=C4CC(O)CC[C@@]4(C)C3CC[C@@]12C)C(C)C (stereo partly specified) 11.2%
Cc1sc2ncn(CC(=O)N3CCN(c4ccc(F)cc4)CC3)c(=O)c2c1S(=O)(=O)N1CCN(c2ncccn2)CC1 -4.64%
Cc1cccc(NC(=O)Cn2c(C(F)(F)F)nc3ccccc32)c1C -0.396%
COc1cc(OC)cc(C(=O)Nc2ccc3nc(Nc4cccc(C(F)(F)F)c4)cc(C)c3c2)c1 -14.1%
CC(=O)Oc1ccccc1C(=O)Nc1ncc([N+](=O)[O-])s1 -1.78%
COc1ccccc1CNC(=O)CCn1c(=O)c2ccccc2n(CC(=O)Nc2ccc(Br)cc2F)c1=O -2.58%
Cc1ccc(N2CCN(C(=O)CCc3c(C)nc4c(c3C)c(=O)n(C)c(=O)n4C)CC2)c(C)c1 -1.8%
C/C=C1\C2C=C(C)CC1(N)c1ccc(=O)[nH]c1C2 (stereo unspecified) -2.31%
CC(=O)NC(=O)c1ccccc1O -4.09%
CCCOc1ccc(-c2cccc(NS(=O)(=O)c3ccccc3)c2)nn1 -0.146%
Cc1ccc(S(=O)(=O)NC(=O)NN2C[C@H]3CCC[C@@H]3C2)cc1 -4.28% [at 19.8 µM]
COc1ccc(-c2c(C)nn3c(N4CCC(C(=O)NCCC(C)C)CC4)cc(C)nc23)cc1OC 0.364%
CN(C)CCCSc1ccccc1NC(=O)/C=C/c1ccccc1 6.6%
CCOC(=O)c1c(NC(=O)c2ccc(S(=O)(=O)N3CCCC(C)C3)cc2)sc2c1CCN(C(C)C)C2 (stereo unspecified) 8.14%
C[N+](C)(CCOc1ccccc1)Cc1cccs1 (tested in a mixture with another compound) 1.72%
CCOc1ccccc1NC(=O)C1=C(C)Nc2ncnn2C1c1ccc(NC(C)=O)cc1 (stereo unspecified) -6.86%
COc1cccc(CNCCSc2nnnn2C)c1OCc1ccccc1Cl 2.98%
CCc1ccc(C(=O)CC2(O)C(=O)N(CCc3ccccc3)c3ccc(Br)cc32)cc1 (stereo unspecified) -2.5%
COc1ccccc1CNC(=O)CCn1c(=O)c2ccccc2n(CC(=O)Nc2cccc(Cl)c2)c1=O -0.689%
COc1ccc(CCNc2nc(-c3ccc(F)cc3)cc(C(F)(F)F)n2)cc1OC -0.152%
CCc1ccc(Sc2cc(C(=O)NCCCOC(C)C)c3ccccc3n2)cc1 -7.03%
O=C(CSc1ncc(CO)n1Cc1ccc(Cl)cc1)NCc1ccc(F)cc1 8.49%
COCCNC(=O)c1ccc2c(c1)N=C(C)c1cc(C)ccc1S2 -0.88%
Oc1ccc(Cl)c2c1CCC2 4.26%
COc1ccccc1-c1cc2nc(C)c(CCC(=O)O)c(C)n2n1 -1.35%
O=C(CCS(=O)(=O)c1ccc2c(c1)NC(=O)CO2)Nc1cccc(C(F)(F)F)c1 -0.552%
CCCC[C@H]1C(=O)N(c2ccccc2)N(c2ccc(O)cc2)C1=O 1.82% [at 19.8 µM]
COc1ccc(-n2c(C)nc3c(cnn3-c3ccc(F)cc3)c2=O)cc1 -0.59%
COc1ccc2cc(-c3nc(Cl)c4c5c(sc4n3)CC(C)CC5)c(=O)oc2c1 (stereo unspecified) 1.37%
O=C(OCc1ccccc1)c1ccc(O)cc1 0.159%
Cc1ccccc1C(=O)Nc1cc(C)c(O)c(-c2nc3ccccc3o2)c1 -0.525%
O=C1c2c(O)cccc2[C@@H]([C@@H]2O[C@H](CO)[C@@H](O)[C@H](O)[C@H]2O)c2cc(CO)cc(O)c21 0.834%
CCOCCCNC(=O)c1cn(CC)c2ccc(S(=O)(=O)N3CCc4ccccc4C3)cc2c1=O 1.02%
CC(=O)N1CCc2cc(Br)cc(S(=O)(=O)CCC(=O)NCCc3ccc(Cl)cc3)c21 0.617%
COc1ccc(Nc2ncc(C(=O)Nc3cc(C)ccc3OC)c3ccccc23)cc1 0.74%
COc1cc2nc(SCC(=O)Nc3ccccc3F)n3nc(-c4ccccc4)nc3c2cc1OC -0.682%
CCN(CC)c1ccc(C2C(C(N)=O)=C(C)Nc3nc(SCc4ccccc4)nn32)cc1 (stereo unspecified) 2.01%
CCCCCn1c(=O)[nH]c2cc(C(=O)Nc3ccc(F)cc3)ccc2c1=O 0.528%
CC[C@]1(C)CC(=O)NC1=O -4.13%
COc1cc(OC)c(NC(=O)c2c3c(nn2C)-c2ccccc2SC3)cc1Cl 0.142%
COc1ccc(-c2cc(C(F)(F)F)nc(SCC(=O)N(C)Cc3ccccc3)n2)cc1OC 4%
CC1(C)O[C@@H]2C[C@@H]3[C@H]4C[C@@H](F)C5=CC(=O)C=C[C@]5(C)[C@@]4(F)[C@@H](O)C[C@]3(C)[C@]2(C(=O)CO)O1 -0.578%
Cc1ccc(C)c(N2C(=O)N(Cc3c(F)cccc3Cl)c3ccccc3S2(=O)=O)c1 0.891%
COc1cccc(CNC(=O)C(NS(=O)(=O)c2ccc3nc(C)sc3c2)C(C)C)c1 (stereo unspecified) -4.28%
Cc1cc2c(cc1S(=O)(=O)CCC(=O)Nc1ccc(OC(F)(F)F)cc1)OCC(=O)N2 18.1%
NC(=O)C(=O)N/N=C/c1ccc([N+](=O)[O-])o1 -3.04%
Cc1ccc(-c2ncc(Cl)cc2-c2ccc(S(C)(=O)=O)cc2)cn1 0.0129%
Cc1nnc(C(=O)NC(C)(C)c2nc(C(=O)NCc3ccc(F)cc3)c(O)c(=O)n2C)o1 12.6%
CC[C@]1([C@H]2O[C@@H]([C@@H]3O[C@](O)(CO)[C@@H](C)C[C@H]3C)C[C@H]2C)CC[C@@H]([C@]2(C)CC[C@@]3(C[C@@H](O)[C@@H](C)[C@@H]([C@H](C)[C@H](OC)[C@H](C)C(=O)O)O3)O2)O1 -2.14%
COc1ccc(NC(=O)C2CCCN(S(=O)(=O)c3c(C)[nH]c(=O)[nH]c3=O)C2)c(OC)c1 (stereo unspecified) -0.467%
Cc1cccc(C)c1NC(=O)NC1=CCCN1C 4.03%
CCCN(C(=O)Cn1cc(S(=O)(=O)N2CCN(c3ccccc3F)CC2)c2ccccc2c1=O)c1cccc(C)c1 -0.739%
C[C@@H]1C[C@H]2[C@@H]3C[C@H](F)C4=CC(=O)C=C[C@@]4(C)[C@]3(F)[C@H](O)C[C@]2(C)[C@@]1(O)C(=O)CO -0.723% [at 19.8 µM]
CCCC(=O)O[C@]1(C(=O)COC(=O)CC)CC[C@@H]2[C@@H]3CCC4=CC(=O)CC[C@]4(C)[C@H]3[C@@H](O)C[C@@]21C -1.61%
CC(=O)CC(c1ccccc1)C1C(=O)Oc2ccccc2C1=O (stereo unspecified) -4.85%
COc1cc2c(cc1OC)[C@@H](Cc1cc(OC)c(OC)c(OC)c1)[N+](C)(CCCOC(=O)CC/C=C/CCC(=O)OCCC[N+]1(C)CCc3cc(OC)c(OC)cc3[C@H]1Cc1cc(OC)c(OC)c(OC)c1)CC2 (stereo partly specified) -0.798%
Cc1cc(OCC(=O)NCC2(N(C)C)CCCCC2)cc(C)c1Cl -2.17%
CC(=O)c1ccc(NC(=O)C2CCN(S(=O)(=O)c3c(C)noc3/C=C/c3ccc(C)cc3)CC2)cc1 -2.34%
COc1ccc(NC(=O)c2cnc(Nc3ccc(C)c(Cl)c3)c3ccccc23)cc1OC -1.26%
O=C(NCc1ccccc1)C1CCN(S(=O)(=O)c2ccc3[nH]c(=O)ccc3c2)CC1 1.16%
